Experimental findings from PubChem BioAssay (NCATS) are described below.

Experiment [1] has as its target Cytochrome P450 1A2 (Homo sapiens) (UniProt P05177). As to the kind of experiment: p450-cyp1a2 (AID 410; calls by dose curve; note: potency is the fitted concentration of half-maximal effect). A digest of the protocol:
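20nM CYP1A2 with 100uM Luciferin-ME (at Km) in 100mM KPO4; compound preincubated 10 min, NADPH regeneration added, 60 min at room temperature. Luciferin quantified by luminescence after detection reagent; normalized to 57 uM furafylline.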

Experiment [2] is described as follows: Stat Signaling Pathway (AID 446; active = well fitted curve in either direction with a large enough effect, not every such curve was filed as active;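 note: ME-180 cervical cancer cells given 40 pM IL-6 alongside compound; SIE-controlled beta-lactamase reporter measured as 460/530 nm FRET emission ratio; % is set by controls: 0 for no effect and ±100 for the full control effect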). The procedure, abridged:
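Screening format detects activators and inhibitors alike: ME-180 SIE-bla cells stimulated at 40 pM IL-6 for 5 hrs with compound, then dual-emission beta-lactamase read at 405 nm excitation.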

For experiment [3], the target named is Glucocorticoid receptor (Homo sapiens) (UniProt P04150). As to the kind of experiment: GR-GFP Redistribution (AID 450;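 active = compounds whose dose series gives a full or clear partial fitted curve of increased nuclear translocation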; note: potency is the fitted concentration of half-maximal effect). The following applies: U2OS GR-GFP nuclear translocation, laser cytometry, 2 h.
Experiment [4] shares this target. In words: GR-EFC Redistribution (AID 451; calls by dose curve; note: potency is the fitted concentration of half-maximal effect). As to conditions: CHO-K1 GR-EFC translocation, beta-gal luminescence, 2 h. A digest of the protocol:
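CHO-K1 cells expressing nuclear EA and GR-ED fragments of b-gal; compounds titrated up to 46 uM final, 2 h at 37 C. GR nuclear translocation read as complemented b-gal luminescence after 1 h RT detection.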

The target in experiment [5] is Mitogen-activated protein kinase 10 (Mus musculus) (UniProt Q61831). As to the kind of experiment: JNK3 AlphaScreen Assay (AID 530; active = well fitted curve in either direction with a large enough effect, not every such curve was filed as active;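 note: kinase came from lysate of stimulated human HepG2 cells; signal reports phosphorylation of biotinylated GST-cJun 1-79 at Ser73 with 10 µM ATP; % is set by controls: 0 for no effect and ±100 for the full control effect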). A digest of the protocol: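 Pre-activated (IL-1β/TNFα) JNK3 in HepG2 lysates phosphorylates biotin-GST-cJun(1-79), 10 uM ATP; anti-phospho-cJun(Ser73) AlphaScreen read at room temperature, pH 7.6 Tris buffer. Compounds pre-incubated 15 min as titrations.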

For experiment [6], the target named is Cytochrome P450 3A4 (Homo sapiens) (UniProt P08684). As to the kind of experiment: qHTS Assay for Activators of Cytochrome P450 3A4 (AID 885). Note: nearly all actives have a fitted effect of over 65% in size. A digest of the protocol:
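Steps: enzyme/substrate mix dispensed; compound added, 10 min RT; NADPH regeneration solution added, 60 min RT; luciferin detection buffer stops reaction; 20 min later luminescence measured.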

Experiment [7] deals with Cytochrome P450 2C19 (Homo sapiens) (UniProt P33261). As to the kind of experiment: qHTS Assay for Inhibitors and Substrates of Cytochrome P450 2C19 (AID 899). Note: potency is the fitted concentration of half-maximal effect; nearly all actives have a fitted effect of over 60% in size. The procedure, abridged:
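5 nM human CYP2C19 with 10uM Luciferin-H EGE (at KM) in 50mM KPO4, compound preincubated 10 min at 37C, then NADPH regeneration for 60 min at 37C. Luciferin read by luminescence after detection reagent; normalized to 57uM ketoconazole as full inhibition.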

For experiment [8], the target named is Dual specificity protein kinase CLK4 (Homo sapiens) (UniProt Q9HAZ1). In words: qHTS Assay for Inhibitors of CDC-like Kinase 4 (Kinase-Glo Assay) (AID 1770). Note: nearly all actives have a fitted effect of over 65% in size. Note: potency is the fitted concentration of half-maximal effect. A digest of the protocol:
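Recombinant human Clk4 (25 nM) phosphorylated RS repeat peptide (100 uM) with 1 uM ATP in Tris pH 7.5/MgCl2/EGTA/DTT/Triton buffer for 4.5 h at room temperature. Residual ATP was quantified by Kinase-Glo luciferase luminescence.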

Experiment [9] has the same target. As to the kind of experiment: qHTS Assay for Inhibitors of CDC-like Kinase 4 (ADP-Glo Assay) (AID 1771). Note: nearly all actives have a fitted effect of over 70% in size. Note: potency is the fitted concentration of half-maximal effect. A digest of the protocol:
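25 nM Clk4 with 100 uM RS repeat peptide and 1 uM ATP (final) in buffer with 2 mM MgCl2, 0.5 mM EGTA, 2.5 mM DTT, 0.01% Triton X-100; 1 h at room temperature; ADP-Glo luminescence for ADP formed.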

The target is the same in experiment [10]. In words: qHTS Assay for Inhibitors of CDC-like Kinase 4 (ADP-FP Assay) (AID 1795). Note: nearly all actives have a fitted effect of over 60% in size. Note: potency is the fitted concentration of half-maximal effect. A digest of the protocol: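 Recombinant human Clk4 (6.25 nM) phosphorylated RS repeat peptide (100 uM) with 1 uM ATP in Tris pH 7.5/MgCl2/EGTA/DTT/Triton buffer for one hour. ADP was quantified by Transcreener competitive fluorescence polarization against an ADP calibration curve.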

Experiment [11] has as its target Ubiquitin carboxyl-terminal hydrolase 1 (Homo sapiens) (UniProt O94782). As to the kind of experiment: Inhibitors of USP1/UAF1: Pilot qHTS (AID 504865).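 Note: rhodamine fluorescence freed from ubiquitin-rhodamine substrate followed over time; top concentration of the series differs between compounds; % is set by controls: 0 for no effect and ±100 for the full control effect; nearly all actives have a fitted effect of over 35% in size.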 A digest of the protocol:
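USP1/UAF1 complex (1nM) preincubated with compound 15 min at room temperature, then Ub-Rho substrate (150nM final) added. Fluorescence read kinetically at 480/540 nm, 6 reads every 60 seconds. Buffer: 50mM HEPES pH 7.8, 0.5mM EDTA, 0.1 mg/ml BSA, 1mM TCEP, 0.01% Tween-20.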

The target of experiment [12] is Lysosomal acid glucosylceramidase (Homo sapiens) (UniProt P04062). As to the kind of experiment: Glucocerebrosidase-p2 (AID 348; in the data active = potency below about 10 µM; note: potency is the fitted concentration of half-maximal effect). The following applies: purified GBA, blue fluorogenic substrate, 40 min. A digest of the protocol:
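Compounds titrated from 0.6 nM upwards against 0.2 nM enzyme in pH 5.9 citric acid/KH2PO4, taurocholate, tween-20; blue fluorogenic substrate 80 uM, 40 min room temperature, stopped and read Ex 365/Em 440 for AC50.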

Experiment [13] is described as follows: AP1 Signaling Pathway (AID 357; active = well fitted curve in either direction with a large enough effect, not every such curve was filed as active; note: % is set by controls: 0 for no effect and ±100 for the full control effect). As to conditions: ME-180 AP-1-bla reporter, EGF-induced, beta-lactamase ratio, 5 h; at 7.69 µM (top of the series) unless noted. The procedure, abridged: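 Cells are seeded overnight, exposed to compound titrations and an EC50 level of EGF for 5 hours at 37 °C, then loaded with CCF4 dye for 2.5 hours. Beta-lactamase activity under the AP-1 element is read as a blue/green ratio.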

Experiment [14] in a line: NFAT Signaling Pathway (AID 444; active = well fitted curve in either direction with a large enough effect, not every such curve was filed as active;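 note: carbachol stimulus at about its EC50 of 1 µM final; % is set by controls: 0 for no effect and ±100 for the full control effect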). The following applies: Jurkat NFAT-bla M1, carbachol, beta-lactamase ratio, 5 h; at 7.69 µM (top of the series) unless noted. A digest of the protocol: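 Jurkat cells with NFAT-driven β-lactamase reporter and co-expressed M1 receptor, stimulated with carbachol (final 1 uM, ~EC50), compound titration, 5 h at 37 °C. CCF4 loaded 1 h at RT; 460/530 nm ratio gave %activity and AC50.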

For experiment [15], the target named is 3',5'-cyclic-AMP phosphodiesterase 4B (Homo sapiens) (UniProt Q07343). In words: qHTS Assay for Inhibitors of PDE-IV (AID 607; active = well fitted activation curve with a large enough effect in the main read-out, with a control signal flat, not every such curve was filed as active; note: % of control where 0% means no effect). The procedure, abridged:
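The readout is membrane depolarisation from a cAMP-sensing CNG channel, detected with a potential dye at ex 535/em 590. Cells were HEK293-derived (endogenous PDE-IV) at 1000 cells/well, titrated up to 22.9 uM final.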

Experiment [16] in a line: qHTS Assay for Identification of Small Molecule Agonists for Hypoxia Response Element Signaling Pathway (AID 914; active = well fitted activation curve with a large enough effect in the signal ratio, with a control signal flat, not every such curve was filed as active; the % refers to the signal ratio; note: potency is the fitted concentration of half-maximal effect). As to conditions: ME-180 HRE-bla reporter, beta-lactamase ratio, CoCl2, 17 h; activation: stronger effect = higher value. The procedure, abridged: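 ME-180 cells carrying an HRE-driven beta-lactamase reporter were treated with compounds in a titration series plus an EC50 level of CoCl2 for 17 h at 37 degrees Celsius; CCF4 readout as the 460nm/530nm ratio gave AC50 values.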

The structures appear in SMILES notation. A number with no mark means an inactive call. Inconclusive results are not listed. Activity calls are given as the source filed them. Unless noted, calls come from the whole dose curve; as a rule, active = well fitted curve in the direction sought with a large enough effect; inconclusive = small, poorly fitted or top-dose-only effect, or another doubt; inactive = no such curve, though single readings can be large; an effect the other way counts as inactive or inconclusive.

Sequence of Cytochrome P450 3A4 (Homo sapiens) (P08684 whole entry, looked up): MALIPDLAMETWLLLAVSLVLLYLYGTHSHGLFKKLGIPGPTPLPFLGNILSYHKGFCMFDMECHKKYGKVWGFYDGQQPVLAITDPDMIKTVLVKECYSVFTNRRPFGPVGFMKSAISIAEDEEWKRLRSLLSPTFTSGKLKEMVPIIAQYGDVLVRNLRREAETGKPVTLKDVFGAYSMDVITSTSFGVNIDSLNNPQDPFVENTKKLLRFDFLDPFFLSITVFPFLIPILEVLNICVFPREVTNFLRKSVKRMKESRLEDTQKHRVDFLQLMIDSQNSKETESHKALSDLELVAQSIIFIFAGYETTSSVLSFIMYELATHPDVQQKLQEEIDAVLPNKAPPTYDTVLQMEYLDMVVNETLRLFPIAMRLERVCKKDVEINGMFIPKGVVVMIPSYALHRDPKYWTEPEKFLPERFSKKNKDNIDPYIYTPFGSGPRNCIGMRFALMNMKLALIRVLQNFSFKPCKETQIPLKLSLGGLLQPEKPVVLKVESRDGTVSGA
Sequence of Lysosomal acid glucosylceramidase (Homo sapiens) (P04062 whole entry, looked up): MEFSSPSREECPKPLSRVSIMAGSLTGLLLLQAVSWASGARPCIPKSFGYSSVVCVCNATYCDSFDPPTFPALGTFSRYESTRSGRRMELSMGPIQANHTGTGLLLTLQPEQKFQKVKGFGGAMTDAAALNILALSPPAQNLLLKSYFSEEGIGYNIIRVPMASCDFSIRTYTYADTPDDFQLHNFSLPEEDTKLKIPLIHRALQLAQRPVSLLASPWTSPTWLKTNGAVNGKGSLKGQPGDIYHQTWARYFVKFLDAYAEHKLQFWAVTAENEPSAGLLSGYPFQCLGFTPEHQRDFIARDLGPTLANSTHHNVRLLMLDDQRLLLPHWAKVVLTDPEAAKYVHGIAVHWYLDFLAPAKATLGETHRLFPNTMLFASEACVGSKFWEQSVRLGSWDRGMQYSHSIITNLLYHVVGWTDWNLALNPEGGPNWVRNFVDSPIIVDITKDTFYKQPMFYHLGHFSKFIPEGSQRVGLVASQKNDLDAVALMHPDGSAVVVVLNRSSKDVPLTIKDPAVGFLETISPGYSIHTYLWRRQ
Sequence of 3',5'-cyclic-AMP phosphodiesterase 4B (Homo sapiens) (Q07343 whole entry, looked up): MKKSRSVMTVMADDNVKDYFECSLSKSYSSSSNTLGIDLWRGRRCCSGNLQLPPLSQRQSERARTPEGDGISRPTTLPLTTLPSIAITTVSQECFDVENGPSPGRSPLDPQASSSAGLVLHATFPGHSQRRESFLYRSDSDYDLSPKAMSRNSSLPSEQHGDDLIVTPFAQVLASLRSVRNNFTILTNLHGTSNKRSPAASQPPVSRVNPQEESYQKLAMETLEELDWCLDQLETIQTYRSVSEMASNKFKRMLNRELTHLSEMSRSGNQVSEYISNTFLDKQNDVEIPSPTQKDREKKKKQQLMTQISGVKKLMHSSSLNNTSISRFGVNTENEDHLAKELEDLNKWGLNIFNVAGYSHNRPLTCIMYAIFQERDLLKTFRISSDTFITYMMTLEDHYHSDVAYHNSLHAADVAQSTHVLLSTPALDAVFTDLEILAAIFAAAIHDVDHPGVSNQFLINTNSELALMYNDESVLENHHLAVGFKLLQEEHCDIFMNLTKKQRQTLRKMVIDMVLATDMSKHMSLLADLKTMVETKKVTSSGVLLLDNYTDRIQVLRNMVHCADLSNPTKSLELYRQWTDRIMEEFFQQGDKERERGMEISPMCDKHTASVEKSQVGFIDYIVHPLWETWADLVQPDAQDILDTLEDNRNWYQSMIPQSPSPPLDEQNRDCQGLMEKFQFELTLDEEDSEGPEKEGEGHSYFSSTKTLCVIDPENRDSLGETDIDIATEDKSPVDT
Sequence of Cytochrome P450 1A2 (Homo sapiens) (P05177 whole entry, looked up): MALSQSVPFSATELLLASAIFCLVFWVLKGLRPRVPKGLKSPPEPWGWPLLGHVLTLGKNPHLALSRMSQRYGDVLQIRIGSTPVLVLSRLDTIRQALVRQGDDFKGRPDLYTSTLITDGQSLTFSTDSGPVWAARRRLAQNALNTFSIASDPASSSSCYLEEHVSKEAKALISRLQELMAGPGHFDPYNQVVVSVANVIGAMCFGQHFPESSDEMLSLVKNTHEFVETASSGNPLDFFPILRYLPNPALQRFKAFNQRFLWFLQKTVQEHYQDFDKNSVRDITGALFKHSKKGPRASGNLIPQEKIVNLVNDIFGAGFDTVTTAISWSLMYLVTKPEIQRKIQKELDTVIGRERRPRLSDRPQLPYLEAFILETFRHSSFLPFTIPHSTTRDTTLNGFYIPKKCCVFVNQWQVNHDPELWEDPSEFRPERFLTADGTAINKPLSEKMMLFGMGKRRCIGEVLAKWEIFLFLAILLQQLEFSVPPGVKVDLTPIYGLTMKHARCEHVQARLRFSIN
Sequence of Dual specificity protein kinase CLK4 (Homo sapiens) (Q9HAZ1 whole entry, looked up): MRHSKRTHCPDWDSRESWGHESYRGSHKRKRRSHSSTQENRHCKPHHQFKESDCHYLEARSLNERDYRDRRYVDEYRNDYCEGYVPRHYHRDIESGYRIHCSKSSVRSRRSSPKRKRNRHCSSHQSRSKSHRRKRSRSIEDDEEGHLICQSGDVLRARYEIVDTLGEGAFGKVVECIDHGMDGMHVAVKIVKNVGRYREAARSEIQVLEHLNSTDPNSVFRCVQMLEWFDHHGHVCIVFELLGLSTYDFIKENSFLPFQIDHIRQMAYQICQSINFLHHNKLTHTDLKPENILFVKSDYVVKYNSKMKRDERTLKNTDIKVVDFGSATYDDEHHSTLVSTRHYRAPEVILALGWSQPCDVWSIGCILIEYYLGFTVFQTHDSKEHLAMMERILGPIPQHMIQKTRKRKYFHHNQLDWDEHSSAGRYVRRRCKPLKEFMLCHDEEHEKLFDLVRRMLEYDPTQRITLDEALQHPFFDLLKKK
Sequence of Ubiquitin carboxyl-terminal hydrolase 1 (Homo sapiens) (O94782 whole entry, looked up): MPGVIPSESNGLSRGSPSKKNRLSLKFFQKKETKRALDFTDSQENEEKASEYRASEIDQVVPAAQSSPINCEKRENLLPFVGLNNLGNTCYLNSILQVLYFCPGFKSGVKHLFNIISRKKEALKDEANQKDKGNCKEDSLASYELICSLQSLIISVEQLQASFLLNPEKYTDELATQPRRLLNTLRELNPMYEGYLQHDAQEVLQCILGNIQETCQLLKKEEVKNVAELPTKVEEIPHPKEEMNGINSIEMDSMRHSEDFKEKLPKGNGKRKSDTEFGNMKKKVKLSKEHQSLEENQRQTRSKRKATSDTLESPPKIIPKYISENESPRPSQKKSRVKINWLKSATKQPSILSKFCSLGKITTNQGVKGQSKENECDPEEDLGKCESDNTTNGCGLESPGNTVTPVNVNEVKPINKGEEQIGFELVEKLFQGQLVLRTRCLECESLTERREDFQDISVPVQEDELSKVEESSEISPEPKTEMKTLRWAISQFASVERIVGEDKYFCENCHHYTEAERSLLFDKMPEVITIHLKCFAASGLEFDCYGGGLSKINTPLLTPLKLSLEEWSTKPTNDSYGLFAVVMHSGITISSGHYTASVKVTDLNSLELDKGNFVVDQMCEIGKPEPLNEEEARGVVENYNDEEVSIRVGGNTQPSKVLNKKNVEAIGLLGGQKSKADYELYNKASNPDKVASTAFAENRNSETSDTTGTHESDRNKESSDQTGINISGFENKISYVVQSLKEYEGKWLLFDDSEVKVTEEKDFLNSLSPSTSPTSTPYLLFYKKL
Sequence of Glucocorticoid receptor (Homo sapiens) (P04150 whole entry, looked up): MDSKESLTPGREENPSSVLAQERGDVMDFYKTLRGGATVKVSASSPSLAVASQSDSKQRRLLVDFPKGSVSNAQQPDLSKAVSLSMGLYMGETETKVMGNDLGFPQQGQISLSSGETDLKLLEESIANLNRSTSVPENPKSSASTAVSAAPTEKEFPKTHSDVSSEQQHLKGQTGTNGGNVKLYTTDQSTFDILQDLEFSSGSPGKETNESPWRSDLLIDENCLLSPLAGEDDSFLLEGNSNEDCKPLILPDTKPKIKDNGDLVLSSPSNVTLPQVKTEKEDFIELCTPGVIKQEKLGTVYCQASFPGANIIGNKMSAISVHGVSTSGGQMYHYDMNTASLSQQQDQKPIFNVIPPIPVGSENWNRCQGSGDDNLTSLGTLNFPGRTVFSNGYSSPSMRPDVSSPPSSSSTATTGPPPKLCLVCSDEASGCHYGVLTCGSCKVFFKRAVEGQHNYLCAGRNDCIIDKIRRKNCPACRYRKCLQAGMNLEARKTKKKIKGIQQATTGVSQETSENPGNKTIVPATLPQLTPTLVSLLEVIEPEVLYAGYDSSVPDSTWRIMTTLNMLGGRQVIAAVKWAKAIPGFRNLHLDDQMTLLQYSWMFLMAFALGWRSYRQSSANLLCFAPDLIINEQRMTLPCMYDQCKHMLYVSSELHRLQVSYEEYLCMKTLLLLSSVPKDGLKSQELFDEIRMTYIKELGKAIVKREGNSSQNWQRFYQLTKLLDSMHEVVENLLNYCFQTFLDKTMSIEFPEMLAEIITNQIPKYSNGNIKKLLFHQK
Sequence of Cytochrome P450 2C19 (Homo sapiens) (P33261 whole entry, looked up): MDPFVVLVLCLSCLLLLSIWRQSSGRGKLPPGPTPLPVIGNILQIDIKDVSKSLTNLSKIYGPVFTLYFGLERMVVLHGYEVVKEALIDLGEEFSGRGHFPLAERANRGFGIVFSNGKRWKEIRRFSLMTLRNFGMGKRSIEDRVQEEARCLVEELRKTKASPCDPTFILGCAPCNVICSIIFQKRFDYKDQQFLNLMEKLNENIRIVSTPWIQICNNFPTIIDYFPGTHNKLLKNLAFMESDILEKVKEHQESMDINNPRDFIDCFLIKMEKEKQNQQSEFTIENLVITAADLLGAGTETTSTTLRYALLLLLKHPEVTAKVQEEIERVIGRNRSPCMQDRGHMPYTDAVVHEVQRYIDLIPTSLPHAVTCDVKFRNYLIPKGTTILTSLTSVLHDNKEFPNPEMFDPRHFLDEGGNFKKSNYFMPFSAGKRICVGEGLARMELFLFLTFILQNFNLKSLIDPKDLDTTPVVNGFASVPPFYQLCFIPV

Consider `COc1cccc(-c2ccc3ncnc(Nc4ccccc4)c3c2)c1`, for which the Potency is 1 µM (active) in experiment [1]; over 46 µM in experiment [3]; over 46 µM in experiment [4]; 0.501 µM (active) in experiment [7]; 2 µM (active) in experiment [8]; 2.82 µM (active) in experiment [9]. In addition, in experiment [10], the Potency was 0.282 µM (active). Further, the result in [2] and in experiment [6] was inactive. In addition, the Potency result in experiment [5] and in experiment [11] was “inactive” each time.
Regarding `Cc1cnc(CNc2ncnc3ccc(-c4ccccc4C)cc23)cn1`, the Potency in experiment [12] was over 11.4 µM; in experiment [1], 6.31 µM (active); in experiment [3], over 46 µM; in experiment [4], over 46 µM; in [8], 28.2 µM (active); in [9], 25.1 µM (active). The values for the activity change, negative = inhibition in experiment [13] and in experiment [14] were -14.7% and -7.95%, respectively. Also, the outcome in experiment [2] and in experiment [6] was inactive. Further, the Potency result in [15] and in experiment [11] was “inactive” each time.
Regarding `COc1cccc(-c2nc(NCCN3CCOCC3)c3ccccc3n2)c1`, the Potency is over 11.4 µM in experiment [12]; over 46 µM in [3]; over 46 µM in experiment [4]; 15.8 µM (active) in [8]; 15.8 µM (active) in [9]. Further, the activity change, negative = inhibition in [13] was 6.11%; in experiment [14], -2.08%. Besides, the result in [2] and in experiment [6] was inactive. For the same molecule, the Potency entry in experiment [15] and in [11] was “inactive” each time.
Turning to `c1cncc(CNc2nc(-c3cccnc3)nc3ccccc23)c1`, the activity change, negative = inhibition in experiment [13] was -12.9%; in experiment [14], -15.2%. The Potency in experiment [1] was 0.316 µM (active); in experiment [3], over 46 µM; in [4], over 46 µM; in experiment [8], 7.08 µM (active); in [9], 12.6 µM (active); in [10] it was 11.2 µM (active). In addition, the result in experiment [2] was inactive. For the same molecule, the Potency result in experiment [5] and in [11] was “inactive” in each case.
Take `CCNc1ncc2nc(-c3ccc(OC)cc3)c(=O)n(C)c2n1`: the activity change, negative = inhibition in [13] was 22.4%. The Potency in [4] is over 46 µM; in experiment [16] it was 3.98 µM (active). Moreover, the Potency entry in experiment [5], in [8], in experiment [9], in experiment [10] and in experiment [11] was “inactive” each time.
Consider `COc1cccc(Nc2ncc3nc(-c4cccs4)c(=O)n(C[C@H]4CCCO4)c3n2)c1`, for which the Potency was over 11.4 µM in experiment [12], over 9.22 µM in experiment [3] and over 46 µM in experiment [4]. Further, the activity change, negative = inhibition in [14] is -15.5%. The molecule was classed as inactive in experiment [2]. For the same molecule, the Potency result in experiment [5], in [15], in experiment [8], in [9] and in experiment [10] was “inactive” in each case.
In the case of `COc1ncc2nc(CCc3ccccc3)c(=O)n(-c3ccccc3)c2n1`, the figures for the activity change, negative = inhibition in [13] and in [14] were -22.4% and -14.3%, respectively. Also, the Potency was 12.6 µM (active) in experiment [1], over 9.22 µM in experiment [3] and over 46 µM in experiment [4]. In addition, the molecule was classed as inactive in [2]. Moreover, the Potency entry in experiment [5], in [15], in [8], in experiment [9], in experiment [10] and in experiment [11] was “inactive” in each case.
